Results: PubChem BioAssay AID1159580 (chemical genetic matrix, 2015)
Out of some 5,500 compounds screened, about 2,000 (36%) were called active. Another 18% or so got no clear call; they are omitted. Rule as the data show it: active = normalized growth mostly below about 0.91 (no sharp cut-off); inconclusive = no clear call, values can overlap the other calls; inactive = mostly above about 0.92. The list shows a part of the results.

Assay: chemical genetic growth profiling, strain panel (AID 1159580);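 also: tested at 20 µM; growth read once vehicle control cultures reached saturation at 30 °C; 1 = growth at the plate median or of vehicle wells; lower values mean less growth of the strain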
Conditions: S. cerevisiae deletion strains, growth OD

Measured: normalized growth

COc1ccccc1N1CCN(CCN2C(=O)CC3(CCCC3)CC2=O)CC1
inactive: locus YER002W, strain NOP16, stronger effect = lower value 0.998 | locus YMR263W, strain SAP30, stronger effect = lower value 1 | locus YMR307W, strain GAS1, stronger effect = lower value 0.989 | locus YNL128W, strain TEP1, stronger effect = lower value 0.988 | locus YNL175C, strain NOP13, stronger effect = lower value 0.991 | locus YNL197C, strain WHI3, stronger effect = lower value 0.999 | locus YNL224C, strain SQS1, stronger effect = lower value 1 | locus YOR083W, strain WHI5 (second series), stronger effect = lower value 0.999 | locus YPL055C, strain LGE1, stronger effect = lower value 1 | locus YPL241C, strain CIN2, stronger effect = lower value 1.01
